Measurements: PubChem BioAssay (Tox21)
Values without a mark were called inactive. Calls of active or inactive are those of the source. The call rests on the fitted dose curve; in most records, active means well fitted curve in the direction sought with a large enough effect in the repeat runs; inconclusive means weak or mixed curves; inactive means flat fitted curve, though single readings scatter.

experiment: qHTS assay to test for compound auto fluorescence at 460 nm (blue) in HEK293 cell free culture (AID 720681); conditions: cell-free medium, autofluorescence 405/460 nm (blue); series mostly up to 91.3 µM; fluorescence, % of fluorescent control: at the top concentration
In short: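 Compounds were added to cell-free DMEM with 10% FBS and fluorescence read directly. The blue channel used 405 nm excitation and 460 nm emission, with triamterene as the reference fluorophore.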
On the % scale 0 is the no-effect control and ±100 the full control effect.

Compared with `CC(N)C(=O)OC(C)(C)Cc1ccc(Cl)cc1` (centres undefined), `NS(=O)(=O)c1ccc(NC(=O)CCC(=O)O)cc1` is higher in “fluorescence, % of fluorescent control” value: -0.0063% [at 46 µM] for the first, 0.168% [at 46 µM] for the second.

First: CC(S)C(=O)NCC(=O)O (centres undefined)
Second: CC(=O)Nc1ccc(S(=O)(=O)Nc2ccc([N+](=O)[O-])cc2)cc1
The “fluorescence, % of fluorescent control” value of the first is higher: 0.595% [at 46 µM] for the first, -0.0253% [at 46 µM] for the second.

First: CCO[Si](CCCS)(OCC)OCC
Second: COCCOCCOCCOCCOCCO
The “fluorescence, % of fluorescent control” value of the first is lower: 0% for the first, 0.044% for the second.

First: O=C(/N=N/C(=O)OCc1ccccc1)OCc1ccccc1
Second: O=C(c1ccc(O)cc1)c1ccc(O)c(O)c1O
The “fluorescence, % of fluorescent control” value of the first is lower: -0.0753% for the first, 1.05% for the second.

First: C#CC(C)N(C)C(=O)Nc1ccc(Cl)cc1 (centres undefined)
Second: CC1=CCC(C(C)C)=CC1
The “fluorescence, % of fluorescent control” value of the first is higher: 0.0457% for the first, -0.0911% for the second.

First: Nc1ccc([N+](=O)[O-])c(N)c1
Second: CCOc1cc([N+](=O)[O-])c(OCC)cc1N1CCOCC1
The “fluorescence, % of fluorescent control” value of the first is lower: -0.679% for the first, -0.0234% for the second.

First: CC(C)(C)NC(N)=O
Second: CC(=O)c1sc(C)nc1C
The “fluorescence, % of fluorescent control” value of the first is lower: -0.0049% for the first, 0.0536% for the second.

Molecule `COC(=O)C1CC(=O)C(C(=O)OC)CC1=O` (centres undefined) has a fluorescence, % of fluorescent control of 1.67% [at 3.72 µM].

With `Oc1cn2c(n1)Nc1ccc(Cl)c(Cl)c1C2` the outcome was “inactive”.
For `O=C1O[C@@H]2[C@@H](O)[C@H](O)O[C@@H]2[C@H]1O`, the outcome was “inactive”.

experiment: qHTS assay to test for compound auto fluorescence at 535 nm (green) in HEK293 cell free culture (AID 720682); conditions: cell-free medium, green autofluorescence 485/535 nm, active compounds read high; series mostly up to 91.3 µM; activity change: at the top concentration
In short: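 Steps: dispense DMEM/10% FBS into empty wells; pin in compound or DMSO; measure fluorescence at 485/535 nm. Values are fluorescein equivalents.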

Going from `O=C(O)Cc1cn(-c2ccccc2)nc1-c1ccc(Cl)cc1` to `CC(=O)Nc1ccc(S(=O)(=O)Nc2ccc([N+](=O)[O-])cc2)cc1`, the “activity change” value falls from 0.0233% [at 46 µM] to -0.0065% [at 46 µM].

Going from `Nc1nnc(-c2cccc(Cl)c2Cl)c(N)n1` to `Cc1cccc(C)c1OCC(C)N` (centres undefined), the “activity change” value rises from -0.0777% [at 46 µM] to 0.0709% [at 46 µM].

Compared with `COCCOC(=O)C1=C(C)NC(C)=C(C(=O)OC(C)C)C1c1cccc([N+](=O)[O-])c1` (centres undefined), `NS(=O)(=O)c1ccc(NC(=O)CCC(=O)O)cc1` is lower in “activity change” value: 0.106% [at 46 µM] for the first, 0.0421% [at 46 µM] for the second.

In the case of `COc1ccc(-c2cc(=O)c3c(O)cc(O[C@@H]4O[C@H](CO[C@@H]5O[C@@H](C)[C@H](O)[C@@H](O)[C@H]5O)[C@@H](O)[C@H](O)[C@H]4O)cc3o2)cc1O`, the “activity change” value is reported as -0.116% [at 46 µM].

First: CCCCCCOC(=O)CC
Second: CCO[Si](CCCS)(OCC)OCC
The “activity change” value of the first is higher: 0.127% for the first, 0.0189% for the second.

First: C[C@@H]1O[C@@H](O[C@@H]2[C@@H](O)[C@H](OCCc3ccc(O)c(O)c3)O[C@H](CO[C@@H]3O[C@H](CO)[C@@H](O)[C@H](O)[C@H]3O)[C@H]2OC(=O)/C=C/c2ccc(O)c(O)c2)[C@H](O)[C@H](O)[C@H]1O
Second: O=C(c1ccc(O)cc1)c1ccc(O)c(O)c1O
The “activity change” value of the first is lower: -0.0203% for the first, -0.0137% for the second.

Compared with `CC(=O)/C=C/C1C(C)=CCC(C)C1(C)C` (centres undefined), `C=C(C)C(=O)OCCNC(C)(C)C` is lower in “activity change” value: 0.097% for the first, 0.0024% for the second.

Going from `Brc1ccc(-c2ccccc2)cc1` to `O=C(/N=N/C(=O)OCc1ccccc1)OCc1ccccc1`, the “activity change” value rises from -0.016% to 0.0065%.

Going from `C=COCCOCCOCCOC=C` to `COCCOCCOCCOCCOCCO`, the “activity change” value falls from 0.0317% to 0.0035%.

First: C=Cc1ccccn1
Second: Nc1ccc([N+](=O)[O-])c(N)c1
The “activity change” value of the first is lower: -0.111% for the first, -0.0001% for the second.

First: C#CC(C)N(C)C(=O)Nc1ccc(Cl)cc1 (centres undefined)
Second: CC(C)(C)NC(N)=O
The “activity change” value of the first is lower: -0.011% for the first, 0.072% for the second.

With `CCOc1cc([N+](=O)[O-])c(OCC)cc1N1CCOCC1` the “activity change” value was -0.0315%.

In the case of `CC(C)NCC(O)COc1ccc(COCCOC(C)C)cc1` (centres undefined), the outcome is reported as “inactive”.
With `Oc1cn2c(n1)Nc1ccc(Cl)c(Cl)c1C2` the outcome was “inactive”.
In the case of `O=C1O[C@@H]2[C@@H](O)[C@H](O)O[C@@H]2[C@H]1O`, the outcome is reported as “inactive”.

Work on `CC(=O)CCCCn1c(=O)c2c(ncn2C)n(C)c1=O` yielded an activity change of 0.0172% [at 18.6 µM].

Molecule `COC(=O)C1CC(=O)C(C(=O)OC)CC1=O` (centres undefined) has an activity change of -0.0001% [at 3.72 µM].
